The nature of assay [1]: A549 cell viability effects, profiling panel, calcein-AM fluorescence, 48 h, basal (AID 1162). To be noted: higher = more signal.
The nature of assay [2]: adipocyte viability effects, profiling panel, cell-based, 3T3-L1 adipocytes, calcein-AM fluorescence, 48 h, basal (AID 1163). To be noted: 3T3-L1 adipocytes viability, higher = more signal.
Assay [3] is described as follows: HepG2 cell viability effects, profiling panel, calcein-AM fluorescence, 48 h, basal (AID 1164). To be noted: higher = more signal.
A short description of assay [4]: MM1S cell viability effects, profiling panel, calcein-AM fluorescence, 48 h, basal (AID 1165).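 Also: viability of MM1S multiple myeloma cells under basal unstimulated conditions.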 To be noted: higher = more signal.
A short description of assay [5]: basal RPMI8226 viability, no added stimulus, profiling panel, cell-based, calcein-AM fluorescence, 48 h, PK04 Diversity Set (AID 1166).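 Also: cells grown under basal conditions without added stimulus.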 To be noted: RPMI8226 myeloma viability, higher = more signal.
Assay [6] in a line: basal HepG2 mitochondrial membrane potential changes, profiling panel, cell-based, JC-1 fluorescence, 24 h, 100 nL compound (AID 1167). To be noted: higher = more signal.
Assay [7] can be described thus: basal 3T3-L1 adipocyte mitochondrial potential changes, profiling panel, cell-based, JC-1 fluorescence, 3T3-L1 adipocytes, 24 h, 100 nL compound (AID 1168). To be noted: JC-1 mitochondrial fluorescence, higher = more signal, called active from +8 up or from −8 down.
The nature of assay [8]: basal RPMI8226 mitochondrial membrane potential changes, profiling panel, cell-based, JC-1 fluorescence, 24 h, 100 nL compound (AID 1169). To be noted: RPMI8226 myeloma, JC-1 mitochondrial potential fluorescence, higher = more signal.
Assay [9] in a line: basal MM1S mitochondrial membrane potential changes, profiling panel, cell-based, JC-1 fluorescence, 24 h, 100 nL compound (AID 1170). To be noted: higher = more signal.
The nature of assay [10]: A549 lung cancer cell viability effects, profiling panel, resazurin fluorescence, 24 h, PK04 Diversity Set (AID 1171). To be noted: higher = more signal, called active from +8 up or from −8 down. (Resazurin is reduced to fluorescent resorufin, in cell work by metabolically active cells.)

Calls of active or inactive are those of the source.
Also: test concentration not given here.

`COC(=O)C1=CC(CCCO)=CC(c2cccs2)N(Cc2cccc(OC(F)(F)F)c2)C=C1C(=O)OC` (stereo not given): the z-score in assay [1] is -0.855; in assay [2] it was 0.543; in assay [3], 0.896; in assay [4], -2.69; in assay [5], -3.76; in assay [6] it was 0.996. Moreover, the z-score was 0.000649 (inactive) in [7], -0.786 in [8], -0.512 in assay [9] and -0.257 (inactive) in assay [10].

With `[N-]=[N+]=Nc1ccccc1C[C@]1(C(=O)NCCN2CCOCC2)COC(c2ccc(OCCCO)cc2)=N1`, the z-score in assay [1] was 1.84; in [2], 0.0471; in [3], 1.31; in assay [4], 0.534; in assay [5] it was 0.586; in assay [6] it was 0.157. Moreover, the z-score was 0.959 (inactive) in [7], -0.264 in assay [8], -0.422 in assay [9] and 0.887 (inactive) in assay [10].

Regarding `COCC(=C=CC[C@H](O)c1ccc(OCCO)cc1)CCO`, the z-score in [1] is 1.06; in assay [2], 0.156; in assay [3], -0.587; in assay [4] it was -1.28; in assay [5], 0.231; in [6] it was -0.255. In addition, the z-score in assay [7] was -0.597 (inactive); in assay [8], 0.854; in assay [9] it was 0.464; in assay [10] it was 1.01 (inactive).

As to `CN(C)C(=O)[C@]1(Cc2ccccc2CN=[N+]=[N-])N=C(c2ccc(OCCCO)cc2)O[C@@H]1c1ccccc1`, the z-score in assay [1] was -2.01; in [2] it was 0.894; in [3] it was -1.65; in assay [4] it was -3.16; in [5], -4.37; in assay [6], -0.117. The z-score in assay [7] was -0.58 (inactive); in assay [8] it was -1.33; in [9] it was -1.37; in assay [10], 0.721 (inactive).

On to `Cc1ccc(C(C)CC(O)C2C=CC3C(=O)N(c4ccccc4)C(=O)C3N2Nc2ccccc2)o1` (stereo not given), for which the z-score in assay [1] was -0.0446; in assay [2], 0.001; in assay [3], 0.179; in [4], -0.559; in [5] it was -1.69; in [6], -1.64. For the same molecule, the z-score was -0.279 (inactive) in assay [7], -0.178 in [8], -1.71 in assay [9] and -0.706 (inactive) in [10].

On to `CCOC(=O)C[C@H]1[C@H](OC(=O)c2ccc(-c3ccccc3)cc2)[C@@H](NC(=O)CC(C)C)c2cc(OCCCO)ccc2N1C(=O)c1ccc2ccccc2n1`, for which the z-score is 1.37 in [1]; 0.556 in assay [2]; 0.627 in assay [3]; 0.139 in assay [4]; 0.0627 in [5]; 1.66 in assay [6]. Further, the z-score in [7] is 1.47 (inactive); in assay [8] it was -0.233; in assay [9], -0.411; in assay [10], 0.713 (inactive).

Turning to `COC(=O)[C@@]1(Cc2ccc(F)cc2)[C@H]2c3cc(C(=O)N(C)C)n(CCc4ccc(OC)c(Br)c4)c3C[C@H]2CN1C(=O)c1ccccc1`, the z-score in assay [1] was -2.25; in [2] it was 0.0834; in assay [3], -1.42; in assay [4], -3.29; in [5], -4.63; in assay [6], -1.68. Besides, the z-score in assay [7] was -0.662 (inactive); in assay [8] it was -0.812; in assay [9], -2.89; in assay [10], -2.93 (inactive).

`COC(=O)[C@@]1(Cc2ccc(F)cc2)[C@H]2c3cc(C(=O)N4CCCC4)n(Cc4ccc(C)c(F)c4F)c3C[C@H]2CN1C(=O)c1ccccc1`: the z-score in [1] was -0.858; in [2], -0.82; in assay [3], 0.97; in [4] it was -3.35; in assay [5], -3.35; in assay [6], 1.01. For the same molecule, the z-score is -1.02 (inactive) in assay [7], -0.59 in assay [8], -1.38 in [9] and -0.718 (inactive) in assay [10].

Take `COc1ccc(CCNC(=O)[C@@]2(Sc3ccc(C)cc3)CC(=O)N(Cc3ccccc3C(F)(F)F)[C@@H]2c2ccc(CO)cc2I)cc1`: the z-score in assay [1] was 0.751; in assay [2] it was -0.178; in assay [3], -0.253; in [4] it was -2.41; in assay [5], -2.36; in assay [6], -1.03. Also, the z-score in [7] is -0.322 (inactive); in [8], -0.714; in assay [9], -0.841; in [10], 0.956 (inactive).

Regarding `CC(=O)NCCCC[C@@H]1NC(=O)[C@@H]2C[C@H](C(=O)NCCCCCN)[C@H](c3cccc(OCCO)c3)N2C1=O`, the z-score is 1.3 in [1]; 0.749 in assay [2]; 0.74 in [3]; 0.151 in assay [4]; 1.3 in assay [5]; 0.0102 in assay [6]. Moreover, the z-score in assay [7] was 0.608 (inactive); in assay [8] it was -0.721; in assay [9], -0.0434; in assay [10], 0.914 (inactive).

As for `COC(=O)C(CC#Cc1ccc2c(c1)[C@]1(C(=O)N2)[C@H](c2ccc(O)cc2)N2[C@H](c3ccccc3)[C@H](c3ccccc3)OC(=O)[C@H]2[C@@H]1C(=O)NC[C@H](O)c1ccccc1)C(=O)OC`, the z-score in assay [1] is -0.857; in [2], -0.909; in assay [3], -0.045; in [4] it was -1.58; in assay [5], -1.83; in assay [6], -2.42. Also, the z-score in assay [7] was -0.837 (inactive); in assay [8], -0.829; in [9], -0.633; in [10], -0.407 (inactive).

In the case of `CCCCC[C@H]1OC[C@@]23C=C(Br)[C@@H](CC12)[C@@]1(CO1)C3=O` (stereo not given in full), the z-score was 0.433 in assay [1]; -0.0037 in [2]; -0.424 in assay [3]; -2.8 in [4]; -1.5 in assay [5]; -1.76 in [6]. Further, the z-score in assay [7] was -0.498 (inactive); in [8], -0.314; in assay [9], -0.824; in assay [10], -0.612 (inactive).

Consider `C=CCOC(=O)[C@@H]1[C@H]2C(=O)O[C@H](c3ccccc3)[C@H](c3ccccc3)N2[C@H](c2ccc(OCCOC(=O)[C@@H]3C[C@@H]4C(=O)N[C@@H](CCCC[N+](C)(C)C)C(=O)N4[C@@H]3c3ccc(O)cc3)cc2)[C@@]12C(=O)Nc1ccc(I)cc12`, for which the z-score is -0.602 in [1]; 0.751 in [2]; -0.495 in assay [3]; -2.03 in assay [4]; -1.7 in assay [5]; -1.87 in assay [6]. For the same molecule, the z-score in assay [7] was -0.582 (inactive); in assay [8], -0.657; in assay [9], -1.1; in [10] it was 0.0416 (inactive).

`COc1ccc([Si](C)(C)[C@@H]2[C@@H](CC(=O)N3CCC[C@H]3CO)O[C@]3(C(=O)N(Cc4cccc(N5C(=O)COc6ccccc65)c4)c4ccccc43)[C@H]2C)cc1`: the z-score is -0.97 in [1]; 0.441 in assay [2]; -4.31 in assay [3]; -2.96 in assay [4]; -3.83 in [5]; -1.81 in [6]. The z-score in [7] was -1.01 (inactive); in assay [8] it was -0.975; in assay [9], -2; in assay [10], -2.13 (inactive).

The record behind these values is PubChem BioAssay.
